Laboratory results as given in PubChem BioAssay (NCATS).
Inconclusive results are not listed. Calls of active or inactive are those of the source. Unless noted, calls follow the shape of the dose curve; as a rule, active = well fitted curve in either direction with a large enough effect (not every such curve was filed as active); inconclusive = small, poorly fitted or top-dose-only effect, or another doubt; inactive = flat fitted curve, though single readings scatter.

What was measured:
[1] = AP1 Signaling Pathway (AID 357); conditions: ME-180 AP-1-bla reporter, EGF-induced, beta-lactamase ratio, 5 h; at 17.2 µM (top of the series) unless noted;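 also: ME-180 reporter cells stimulated with EGF at its EC50 level; % is scaled to controls: 0 for no effect and ±100 for the full control effect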
In short: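 Beta-lactamase reporter under AP-1 response element, ME-180 background. Stimulus: EC50 EGF. Compound exposure 5 h, 37 °C. Detection: CCF4, 2.5 h RT, 460/530 nm. Values: AC50 from titration.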

[2] = NFAT Signaling Pathway (AID 444); conditions: Jurkat NFAT-bla M1, carbachol, beta-lactamase ratio, 5 h; at 17.2 µM (top of the series) unless noted;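 also: carbachol stimulus at about its EC50 of 1 µM final; % is scaled to controls: 0 for no effect and ±100 for the full control effect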
In short: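 Jurkat cells carrying an NFAT-driven β-lactamase reporter and co-transfected muscarinic M1 receptor were treated with compound plus carbachol (1 uM final, an EC50 level) for 5 h at 37 °C. CCF4 loading followed for 1 h at RT; 460/530 nm ratio gave %activity.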

[3] = Stat Signaling Pathway (AID 446); conditions: ME-180 SIE beta-lactamase reporter, IL-6 stimulated, 5 h; at 17.2 µM (top of the series) unless noted;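 also: ME-180 cervical cancer cells given 40 pM IL-6 alongside compound; SIE-controlled beta-lactamase reporter measured as 460/530 nm FRET emission ratio; % is scaled to controls: 0 for no effect and ±100 for the full control effect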
In short: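 Screening format detects activators and inhibitors alike: ME-180 SIE-bla cells stimulated at 40 pM IL-6 for 5 hrs with compound, then dual-emission beta-lactamase read at 405 nm excitation.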

[4] = target: Glucocorticoid receptor (Homo sapiens) (UniProt P04150); assay: GR-GFP Redistribution (AID 450;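 active = compounds whose dose series gives a full or clear partial fitted curve of increased nuclear translocation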; also: potency is read from the fitted curve at half-maximal effect); conditions: U2OS GR-GFP nuclear translocation, laser cytometry, 2 h; series mostly up to 20.6 µM
Sequence of Glucocorticoid receptor (Homo sapiens) (P04150 whole entry, looked up): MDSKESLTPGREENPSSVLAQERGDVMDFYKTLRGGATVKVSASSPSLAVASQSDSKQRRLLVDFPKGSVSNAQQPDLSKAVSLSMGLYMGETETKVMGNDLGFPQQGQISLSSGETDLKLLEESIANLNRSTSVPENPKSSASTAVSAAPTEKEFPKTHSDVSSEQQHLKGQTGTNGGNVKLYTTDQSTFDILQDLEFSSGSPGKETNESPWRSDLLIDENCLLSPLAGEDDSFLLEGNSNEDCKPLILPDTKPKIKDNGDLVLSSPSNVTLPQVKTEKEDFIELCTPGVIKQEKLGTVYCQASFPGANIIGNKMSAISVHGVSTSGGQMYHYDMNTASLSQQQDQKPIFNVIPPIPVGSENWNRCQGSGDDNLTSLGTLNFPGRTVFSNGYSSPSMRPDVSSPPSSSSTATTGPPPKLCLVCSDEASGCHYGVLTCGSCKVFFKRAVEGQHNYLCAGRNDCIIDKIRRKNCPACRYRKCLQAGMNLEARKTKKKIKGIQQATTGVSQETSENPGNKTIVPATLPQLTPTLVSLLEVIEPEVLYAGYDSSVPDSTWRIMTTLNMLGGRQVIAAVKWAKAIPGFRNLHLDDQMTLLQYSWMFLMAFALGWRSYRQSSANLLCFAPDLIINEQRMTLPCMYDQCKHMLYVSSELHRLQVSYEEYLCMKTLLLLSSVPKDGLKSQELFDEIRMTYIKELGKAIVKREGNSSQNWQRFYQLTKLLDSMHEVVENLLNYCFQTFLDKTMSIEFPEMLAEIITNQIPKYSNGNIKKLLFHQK

CCCc1cc(NCCN2CCOCC2)n2c(nc3ccccc32)c1C#N
inactive: activity change, negative = inhibition [1] -11.4% | activity change, negative = inhibition [2] 9.42% | activity, negative = inhibition [3] -2.52% | Potency [4] > 20.6 µM

COc1ccc(/C=N/n2cncn2)cc1COc1ccc(NC(C)=O)cc1
inactive: activity change, negative = inhibition [1] -1.63% | activity change, negative = inhibition [2] 2.89% | activity, negative = inhibition [3] -3.18% | Potency [4] > 20.6 µM

CSc1nnc(N(CCC#N)CCC#N)s1
inactive: activity change, negative = inhibition [1] 2.14% | activity change, negative = inhibition [2] 21.3% | activity, negative = inhibition [3] 2.15% | Potency [4] > 20.6 µM

O=C(O)CCc1nn2cc(-c3ccccc3)nc2[nH]c1=O
inactive: activity change, negative = inhibition [1] 6.39% | activity change, negative = inhibition [2] -22.2% | activity, negative = inhibition [3] 10.5% | Potency [4] > 20.6 µM

COc1ccc(NC2CC(=O)N(C)C2=O)cc1 (configuration not stated)
inactive: activity change, negative = inhibition [1] 9.53% | activity change, negative = inhibition [2] -9.34% | activity, negative = inhibition [3] 11.9% | Potency [4] > 20.6 µM

CSc1nc2sc3c(c2c2nnnn12)CC(C)(C)OC3
inactive: activity change, negative = inhibition [1] -8.22% | activity change, negative = inhibition [2] -19.6% | activity, negative = inhibition [3] 15.4% | Potency [4] > 20.6 µM

CC(=O)OCc1c(COC(C)=O)[n+](=O)c2ccccc2n1[O-]
inactive: activity change, negative = inhibition [1] 8.53% | activity change, negative = inhibition [2] -3.2% | activity, negative = inhibition [3] 0.487% | Potency [4] > 20.6 µM

CCOC(=O)Cn1c(SC)nc2sc3c(c2c1=O)CC(C)(C)OC3
inactive: activity change, negative = inhibition [1] 3.62% | activity change, negative = inhibition [2] 10.2% | activity, negative = inhibition [3] -3.19% | Potency [4] > 20.6 µM

Nc1ccc(Cl)cc1/C(=N/O)c1ccccc1
inactive: activity change, negative = inhibition [1] -16.4% | activity change, negative = inhibition [2] -13.5% | activity, negative = inhibition [3] -5.27% | Potency [4] > 20.6 µM

O=C(CN1C(=O)c2ccccc2C1=O)OCN1C(=O)c2ccccc2C1=O
inactive: activity change, negative = inhibition [1] 8.86% | activity change, negative = inhibition [2] -11.6% | activity, negative = inhibition [3] 6.85% | Potency [4] > 20.6 µM

COC(=O)Sc1nc(N2CCOCC2)c2c(c1C#N)CC(C)(C)OC2
inactive: activity change, negative = inhibition [1] -17.4% | activity change, negative = inhibition [2] -7.69% | activity, negative = inhibition [3] -18.3% | Potency [4] > 20.6 µM

CCCCCC(=O)N1CC2(CC)CN(C(=O)CCCCC)CC(CC)(C1)C2=O
inactive: activity change, negative = inhibition [1] -3.04% | activity change, negative = inhibition [2] -17.5% | activity, negative = inhibition [3] 4.63% | Potency [4] > 20.6 µM

CCOC(=O)c1[nH]c2ccc(Br)cc2c1NC(=O)CCN1CCN(C(=O)OCC)CC1
inactive: activity change, negative = inhibition [1] -25% | activity change, negative = inhibition [2] -25.7% | activity, negative = inhibition [3] -26.2% | Potency [4] > 20.6 µM

O=C1CCCN1c1ccc(S(=O)(=O)NCc2ccco2)cc1
inactive: activity change, negative = inhibition [1] 1.18% | activity change, negative = inhibition [2] -10.1% | activity, negative = inhibition [3] 2.23% | Potency [4] > 20.6 µM

Cc1ccc(/C=N/n2nnnc2N)o1
inactive: activity change, negative = inhibition [1] 2.97% | activity change, negative = inhibition [2] -0.388% | activity, negative = inhibition [3] -5.51% | Potency [4] > 20.6 µM

c1cncc(Oc2cccc(Oc3cccnc3)c2)c1
inactive: activity change, negative = inhibition [1] -6.49% | activity change, negative = inhibition [2] -3.08% | activity, negative = inhibition [3] 29.4% | Potency [4] > 20.6 µM

CCOC(=O)NC1(C(F)(F)F)C(=O)NC(C)=C1C#N (configuration not stated)
inactive: activity change, negative = inhibition [1] 26.2% | activity change, negative = inhibition [2] -4.71% | activity, negative = inhibition [3] 1.98% | Potency [4] > 20.6 µM

CC(=O)Nc1ccc(NCC(O)COc2ccccc2)cc1 (configuration not stated)
inactive: activity change, negative = inhibition [1] -3% | activity change, negative = inhibition [2] -5.41% | activity, negative = inhibition [3] 3.96% | Potency [4] > 20.6 µM

CCOC(=O)C1CCN(C(C)=C2C(=O)c3ccccc3C2=O)CC1
inactive: activity change, negative = inhibition [1] 2.67% | activity change, negative = inhibition [2] 4.7% | activity, negative = inhibition [3] 1.52% | Potency [4]

O=c1cc(O)nc2n1CCCS2
inactive: activity change, negative = inhibition [1] 5% | activity change, negative = inhibition [2] -0.525% | activity, negative = inhibition [3] -1.13% | Potency [4] > 20.6 µM

O=C(O)C1[C@H]2C(=O)N(Cc3cccs3)C[C@]23C=C[C@H]1O3 (some centres not stated)
inactive: activity change, negative = inhibition [1] 4.68% | activity change, negative = inhibition [2] -3.3% | activity, negative = inhibition [3] 2.6% | Potency [4] > 20.6 µM

Cn1c(OCc2cccnc2)nc2c1c(=O)n(Cc1ccccc1)c(=O)n2C
inactive: activity change, negative = inhibition [1] -12.1% | activity change, negative = inhibition [2] -1.28% | activity, negative = inhibition [3] 4.58% | Potency [4] > 20.6 µM

CN(C)CCCN(CCCNC(=O)/C=N/O)Cc1ccccc1
inactive: activity change, negative = inhibition [1] -5.3% | activity change, negative = inhibition [2] -11.6% | activity, negative = inhibition [3] 17.4% | Potency [4] > 20.6 µM

Clc1ccc(-n2ncc3c(N4CCCC4)ncnc32)cc1
inactive: activity change, negative = inhibition [1] 3% | activity change, negative = inhibition [2] 6.28% | activity, negative = inhibition [3] -0.254% | Potency [4] > 20.6 µM

COc1cccc(-c2nn3c(-c4ccco4)nnc3s2)c1
inactive: activity change, negative = inhibition [1] -16% | activity change, negative = inhibition [2] 2.73% | activity, negative = inhibition [3] 6.95% | Potency [4] > 20.6 µM

CC(=O)c1cc(C#N)c(SCC(=O)C(C)(C)C)nc1C
inactive: activity change, negative = inhibition [1] -4.83% | activity change, negative = inhibition [2] -23.2% | activity, negative = inhibition [3] 12.6% | Potency [4] > 20.6 µM

COC(=O)C(NC(C)=O)(Nc1ccccn1)C(F)(F)F (configuration not stated)
inactive: activity change, negative = inhibition [1] -1.38% | activity change, negative = inhibition [2] 5.18% | activity, negative = inhibition [3] 0.0282% | Potency [4] > 20.6 µM

CCCCc1cc(=O)oc2c(CN3CCCC3)c(O)ccc12
inactive: activity change, negative = inhibition [1] 9.79% | activity change, negative = inhibition [2] 2.24% | activity, negative = inhibition [3] 3.31% | Potency [4] > 20.6 µM

COCCN(CCOC)C(=O)C12CCC(C)(C(=O)C1)C2(C)C (configuration not stated)
inactive: activity change, negative = inhibition [1] 9.52% | activity change, negative = inhibition [2] 8.02% | activity, negative = inhibition [3] 3.59% | Potency [4] > 20.6 µM

COc1cccc(C2/C(=C(/O)c3cnn(-c4ccccc4)c3C)C(=O)C(=O)N2CCN(C)C)c1 (configuration not stated)
inactive: activity change, negative = inhibition [1] 3.35% | activity change, negative = inhibition [2] -7.78% | activity, negative = inhibition [3] -11.2% | Potency [4] > 20.6 µM

CCOC(=O)CC1=NC(=O)CS1
inactive: activity change, negative = inhibition [1] 2.69% | activity change, negative = inhibition [2] 0.359% | activity, negative = inhibition [3] 4.4% | Potency [4] > 20.6 µM

CC(C)CC(=O)Nc1ccccc1N1CCCC1
inactive: activity change, negative = inhibition [1] 8.1% | activity change, negative = inhibition [2] 8.79% | activity, negative = inhibition [3] 0.417% | Potency [4] > 20.6 µM

CC(=O)Nc1ccc(Oc2ccc3nc(C)[nH]c3c2)cc1
inactive: activity change, negative = inhibition [1] -4.84% | activity change, negative = inhibition [2] 0.827% | activity, negative = inhibition [3] -5.58% | Potency [4] > 20.6 µM

Cc1cc(C)c(C#N)c(OCC(=O)c2ccccc2)n1
inactive: activity change, negative = inhibition [1] -15.4% | activity change, negative = inhibition [2] -4.3% | activity, negative = inhibition [3] -6.66% | Potency [4] > 20.6 µM

CCCCCCOc1ccc(N2C(=O)CC(N3CCN(C(=O)c4ccco4)CC3)C2=O)cc1 (configuration not stated)
inactive: activity change, negative = inhibition [1] -1.51% | activity change, negative = inhibition [2] 13.8% | activity, negative = inhibition [3] -13.2% | Potency [4] > 20.6 µM

COc1cccc(C=NCCNC(=O)c2nonc2N)c1O
inactive: activity change, negative = inhibition [1] 0.441% | activity change, negative = inhibition [2] -9.52% | activity, negative = inhibition [3] 7.79% | Potency [4] > 20.6 µM

CCCCOc1ccc(C(=O)NCC(=O)NCC(=O)OCC)cc1
inactive: activity change, negative = inhibition [1] -0.159% | activity change, negative = inhibition [2] -7.6% | activity, negative = inhibition [3] -5.03% | Potency [4] > 20.6 µM

Cc1cc(=O)oc(C)c1C(=O)NC1CC(C)(C)NC(C)(C)C1
inactive: activity change, negative = inhibition [1] -2.44% | activity change, negative = inhibition [2] -3.93% | activity, negative = inhibition [3] 0.837% | Potency [4] > 20.6 µM

CC1CN(c2oc(-c3ccccc3Cl)nc2C#N)CC(C)O1 (configuration not stated)
inactive: activity change, negative = inhibition [1] 6.37% | activity change, negative = inhibition [2] -6.23% | activity, negative = inhibition [3] 9.86% | Potency [4] > 20.6 µM

Cn1c(=O)[nH]c(=O)c2c1nc(Br)n2CCSc1nnnn1-c1ccccc1
inactive: activity change, negative = inhibition [1] -14.1% | activity change, negative = inhibition [2] 1.39% | activity, negative = inhibition [3] -8.23% | Potency [4] > 20.6 µM

CCN(CC)CCCC1(CN)OCCc2ccccc21 (configuration not stated)
inactive: activity change, negative = inhibition [1] 19.8% | activity change, negative = inhibition [2] -16.2% | activity, negative = inhibition [3] 8.19% | Potency [4] > 20.6 µM

CC1CCc2cc(F)cc3c(O)c(C(=O)Nc4cnccn4)c(=O)n1c23 (configuration not stated)
inactive: activity change, negative = inhibition [1] -8.92% | activity change, negative = inhibition [2] 19.5% | activity, negative = inhibition [3] 11.1% | Potency [4] > 20.6 µM

Cn1c(CSc2ncn[nH]2)nc2ccccc21
inactive: activity change, negative = inhibition [1] -5.65% | activity change, negative = inhibition [2] 3.91% | activity, negative = inhibition [3] 20.6% | Potency [4] > 20.6 µM

COCCNc1oc(-c2ccc(C)cc2)nc1C#N
inactive: activity change, negative = inhibition [1] -6.25% | activity change, negative = inhibition [2] 1.1% | activity, negative = inhibition [3] 0.279% | Potency [4] > 20.6 µM

CSc1nc2sc3c(c2c(=O)[nH]1)CCC(C)C3 (configuration not stated)
inactive: activity change, negative = inhibition [1] 7% | activity change, negative = inhibition [2] -2.6% | activity, negative = inhibition [3] 8.48% | Potency [4] > 20.6 µM

Cc1cc(C)n(-c2ncnc3sc(C)c(C)c23)n1
inactive: activity change, negative = inhibition [1] -15.7% | activity change, negative = inhibition [2] -7.26% | activity, negative = inhibition [3] 6.68% | Potency [4] > 20.6 µM

CC(C)(C)NC(=O)/C=N/O
inactive: activity change, negative = inhibition [1] 10.5% | activity change, negative = inhibition [2] 23.2% | activity, negative = inhibition [3] 3.21% | Potency [4] > 20.6 µM

CC1(C)CC(=O)C2=C(C1)N(Cc1ccco1)C(=O)C2(NC(=O)c1cccnc1)C(F)(F)F (configuration not stated)
inactive: activity change, negative = inhibition [1] -3.2% | activity change, negative = inhibition [2] -3.77% | activity, negative = inhibition [3] -9.45% | Potency [4] > 20.6 µM
